Screens deposited in PubChem BioAssay by National Center for Advancing Translational Sciences (NCATS).
KDM5B inh = blocks human KDM5B histone demethylase activity. Q9UGL1. KDM5B demethylase, FDH-coupled NADH fluorescence (FDH is formaldehyde dehydrogenase). 220,000 tested, 2.6% active. Potency, µM (doses to about 57.7 µM), actives largely listed as inhibitors; active means well fitted inhibition curve with a large enough effect; further: 0% is about no effect; nearly all actives have a fitted effect of over 70% in size
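qHTS format, multiple compound concentrations. Buffer 50 mM HEPES pH 7.5/0.01% Tween-20; 200 nM KDM5BΔAP final; 10 min compound preincubation; substrate-mix levels 12.5 µM peptide, 25 µM α-KG, 0.25 mM NAD⁺; 30 min RT; ΔRFU.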
* hit, by the source's call; i = inactive. This is one part of a sample in which hits are shown more often than they occur. Potency means the concentration at half of the fitted maximal effect.

SMILES	KDM5B inh
CCOC(=O)N1CCC2(CC1)NCCc1c2[nH]c2ccccc12	i
CN1CCC(Nc2nccc(C3(c4ccccc4Cl)CCNCC3)n2)CC1	i
O=C(NCc1nnc2cc(-c3nc(C4CC4)no3)ccn12)C1CCC1	25µM*
Cc1cc(=O)n(CC(=O)Nc2ccc3c(c2)OCO3)c(N2CCc3ccccc3C2)n1	i
C=CCNC(=O)c1ccc(COc2ccc(Cl)cc2)cc1	i
Cc1cc(Cl)ccc1-n1nc(C)c([C@@H]2C=C[C@@H](NC(=O)CCC(=O)O)C2)c1C	i
COc1cc(OC)cc(N2CCN(S(=O)(=O)c3ccc(-n4cnnn4)cc3)CC2)c1	i
COCC(=O)N1CCN2C(=O)c3cc(-c4cccc(C(F)(F)F)c4)ccc3NC(=O)[C@H]2C1	28µM*
COc1ccc(C(=O)N2CCCC3(C2)C(=NC2CCCCC2)NC(=O)N3c2cccnc2)cc1 (stereo not given)	i
O=C(NCc1nnc2ccc(-c3ccccc3)nn12)c1ccc[nH]c1=O	28µM*
O=C(Nc1ccccc1Cl)N1CCCC2(C1)Nc1cccnc1NC2=NC1CCCC1 (stereo not given)	28µM*
CCOc1ccc(C(=O)N[C@H](C(=O)O)C(C)C)cc1	i
CCNC(=O)c1cccnc1OC1CCN(C(=O)c2ccccc2C)C1 (stereo not given)	i
CC1(C)N=C(c2ccccc2)C(=O)N1CC(=O)N1CCN(c2ccccc2F)CC1	i
COCc1ccc2c(c1)c(OC(C)(C)C(=O)NC1CCOCC1)nn2CCC(C)C	40µM*
OCC1CN(c2ccncn2)CC12CCN(Cc1c[nH]c3ccccc13)CC2 (stereo not given)	i
Cc1ccccc1-c1cnc2[nH]cc(CC(=O)N3CCOCC3)c2c1	35µM*
CC(C)CCNC(=O)CCS(=O)(=O)c1cc2c(cc1Br)CCN2C(=O)C1CC1	i
CC(C)n1nc(C(=O)NCc2ccc3c(c2)OCO3)c2ccccc2c1=O	i
C[C@H](O)c1onc(-c2ccc(F)cc2)c1C(=O)NC1CC1	i
CC(C)c1ccc(CC(=O)N2CCCc3ncc(C(=O)Nc4ccccn4)cc32)cc1	i
O=C1CC2(CCN(S(=O)(=O)c3ccccc3)CC2)Oc2ccccc21	28µM*
CC(C)NC(=O)N1CCOc2ccc(CCC(=O)NCCCN3CCOCC3)cc2C1	i
COc1ccc(OC)c(S(=O)(=O)N2CCN(C(=O)C3=Cc4cc(Cl)ccc4OC3)CC2)c1	i
O=C(c1ccccn1)N1CCC2(CC1)NC(=O)N(Cc1ccc(F)cc1)C2=O	i
SMILES	KDM5B inh
O=C(NCCc1ccc(Cl)cc1)c1cccs1	i
O=C(NNC(=O)c1ccc(Br)s1)c1csc(N2CCOCC2)n1	i
O=C(NCc1ccccc1F)C1CCN(C(=O)c2ncn3c2COC(c2ccc(Cl)cc2)C3)CC1 (stereo not given)	i
COCCn1cnc2cccnc21	i
CCOc1ccc(NC(=O)Cn2c(Nc3cc(C)cc(C)c3)nc(C)cc2=O)cc1	i
COc1ccc2nc([C@H]3CCN(C4CCCCC4)C3)[nH]c2c1	28µM*
O=C(NCc1cccnc1)c1ccc(C2CCCCC2)cc1	i
CNc1ncccc1C(=O)N1CCCC2(C=Cc3ccccc3O2)CC1 (stereo not given)	i
CC(C)C(=O)Nc1ccc(C2(C(=O)N3CCN(c4ccccc4)CC3)CCCCC2)cc1	i
Cc1cc(C(F)(F)F)c(C#N)c(SCc2cccc3ccccc23)n1	i
O=C(O)c1cccc(-c2cc(C(F)(F)F)ccc2Cl)c1	i
O=C(COc1ccccc1)Nc1ccc([C@@H](O)[C@H]2COCC(=O)N2Cc2ccccc2F)cc1	i
CCc1ccc(NC(=O)C2CCCN(S(=O)(=O)c3c(C)[nH]c(=O)[nH]c3=O)C2)cc1 (stereo not given)	i
O=C(Cc1n[nH]c(=O)c2ccccc12)NCCCc1ccccc1	i
CN(C)C(=O)C1CN(C(=O)COc2ccccc2)CC12CCOCC2 (stereo not given)	i
Cc1cn2nc(C(=O)N3CCN(c4ccccc4)CC3)cc2c(N(C)Cc2ccccc2)n1	25µM*
Cc1ccc(S(=O)(=O)c2nnn3c2nc(NCCCOC(C)C)c2ccccc23)cc1	i
COc1ccc(F)cc1C(=O)NCc1cc2n(n1)CCN(C(=O)N(C)C)C2	i
O=C(c1ccccc1F)N1CCn2c(nnc2C2CCCNC2)C1 (stereo not given)	i
COc1ccc([C@H]2C[C@@H](O)[C@@H](O)[C@@H]2NC(=O)c2cccnc2Oc2ccccc2)cc1	i
COc1ccc(CC(=O)N(C)C2CCc3nnc(C)n3CC2)cc1Cl (stereo not given)	20µM*
CC(NC(=O)Cc1cccn1-c1ccc(Cl)cc1)c1cccnc1 (stereo not given)	i
COC(=O)c1cc(C(=O)OCC(=O)N(C)c2ccccc2)cc([N+](=O)[O-])c1	i
Cc1cc(C(=O)N2CCC3(CC2)CC(c2ccccc2)C(=O)N(C)C3)n[nH]1 (stereo not given)	i
COc1ccc(C(=O)NCCn2cccc2-c2nc(-c3ccccc3)no2)cc1F	i
